The values that follow are results of earlier work, collected in PubChem BioAssay AID977611.

The whole screen tested about 3,900 compounds, of which about 3,900 (100%) were called active. Cut-off not given; nearly all actives show Kd up to about 4200 µM. So high a share suggests a set chosen from earlier hits. The list shows a part of the results. *1 amine or outer side, *2 acyl side, *3 side chain or, on linkers, in order; H or OH if unused. Where a SMILES comes first, the peptide text is derived from it. [ ]: non-standard residue; d: D form. The star is where a group is joined. X3 = CCCCCC[C@](C)(N[C@@H](O)CN)[C@H](O)N([C@@H](CC(C)C)C(=O)[*:2])[*:1]; Thr(P(OH)3+) = C[C@@H](O[P+](O)(O)O)[C@H](N)C(=O)O; Orn(CH(NH2)2) = NC(N)NCCC[C@H](N)C(=O)O; X4 = CCCCCC[C@](C)(N[*:1])C(=O)[*:2]; X1 = CCCC[C@@](C)(N[*:1])C(=O)[*:2]; X2 = CCCC[C@](C)(N[*:1])C(=O)[*:2]; Suc = O=C(CCC(=O)[*:2])[*:1]; Bz = O=C(c1ccccc1)*

The data set is described as follows: PubChem AID 977611. The settings on record: PDB protein-ligand complexes, literature Kd.

For the compound `O=C1C=C(O)C(=O)C=C1O`, the Kd (protein: 5-chloro-2-hydroxyhydroquinone dehydrochlorinase (TftG), PDB entry 4lbp) is 11.4 µM (active). Turning to `CNS(=O)(=O)Nc1nccc(Cc2c(C)c3ccc(Oc4ncccn4)cc3oc2=O)c1F`, for the setting “protein: Dual specificity mitogen-activated protein kinase kinase 1, Human MEK1 kinase, PDB entry 3wig”, the Kd is 0.0023 µM (active). Consider `CC(C)C[C@H](NC(=O)[C@@H](NC(=O)CNC(=O)c1ccccc1)C(C)C)C(=O)N[C@@H](CCCCN)C(=O)N[C@@H](CCC(=O)O)C(=O)N[C@@H](Cc1ccc(O)cc1)C(=O)NCC(=O)N[C@H](C(=O)O)C(C)C` (Bz-GVLKEYGV-OH), for which the Kd runs as follows: (protein: NAD-DEPENDENT PROTEIN DEACYLASE SIRTUIN-5, MITOCHONDRIAL zebrafish Sirtuin 5, PDB entry 4utr) 0.7 µM (active); (protein: NAD-DEPENDENT PROTEIN DEACYLASE SIRTUIN-5, MITOCHONDRIAL zebrafish Sirtuin 5, PDB entry 4utv) 8.2 µM (active); (protein: NAD-DEPENDENT PROTEIN DEACYLASE SIRTUIN-5, MITOCHONDRIAL zebrafish Sirtuin 5, PDB entry 4utx) 5.78 µM (active); (protein: NAD-DEPENDENT PROTEIN DEACYLASE SIRTUIN-5, MITOCHONDRIAL zebrafish Sirtuin 5, PDB entry 4uu7) 0.83 µM (active); (protein: NAD-DEPENDENT PROTEIN DEACYLASE SIRTUIN-5, MITOCHONDRIAL zebrafish Sirtuin 5, PDB entry 4uu8) 0.29 µM (active); (protein: NAD-DEPENDENT PROTEIN DEACYLASE SIRTUIN-5, MITOCHONDRIAL zebrafish Sirtuin 5, PDB entry 4uua) 5.78 µM (active). `CC(C)C[C@H](NC(=O)[C@@H](NC(=O)CNC(=O)c1ccccc1)C(C)C)C(=O)N[C@@H](CCCCNC(=O)CCC(=O)O)C(=O)N[C@@H](CCC(=O)O)C(=O)N[C@@H](Cc1ccc(O)cc1)C(=O)NCC(=O)N[C@H](C(=O)O)C(C)C` (Bz-GVLK(Suc)EYGV-OH): under “protein: NAD-DEPENDENT PROTEIN DEACYLASE SIRTUIN-5, MITOCHONDRIAL zebrafish Sirtuin 5, PDB entry 4utn”, the Kd is 0.71 µM (active). With `CC(=O)n1ccc2nc3ccc(Cl)cc3c-2c1`, under “protein: Bromodomain adjacent to zinc finger domain protein 2B BAZ2B Bromodomain, PDB entry 4nra”, the Kd is 65 µM (active). Turning to `c1ccc(-c2nsc(N3CCCNCC3)n2)cc1`, the Kd (protein: INTEGRASE, PDB entry 4ah9) was 3500 µM (active).

Take `Cc1ccc(C(=O)N(CCCN)[C@@H](C2=C(Cc3ccccc3)C(O)c3ccc(Cl)cc3O2)C(C)C)cc1` (stereo partly drawn): where the note is “protein: KINESIN-LIKE PROTEIN KIF11, PDB entry 4bxn”, the Kd was 0.01 µM (active). `O[C@@H](CC1c2ccccc2Sc2ccccc21)CN1CCCC1`: the Kd (protein: Renin, PDB entry 4gj8) was 500 µM (active). Turning to `Cc1ncc2c(n1)N(C)C(=O)C(=N)C2`, the Kd (protein: Caspase-6, PDB entry 4n5d) is 607 µM (active).

Take `CC[C@H](C)[C@H](NC(=O)[C@H](CC(C)C)NC(=O)[C@H](Cc1c[nH]cn1)NC(=O)[C@H](CC(=O)O)NC(=O)[C@H](CC(=O)O)NC(=O)[C@H](CCC(=O)O)NC(=O)[C@H](CC(=O)O)NC(=O)[C@@H](NC(=O)[C@H](CC(=O)O)NC(=O)[C@@H](N)CCC(=O)O)[C@@H](C)O[P+](O)(O)O)C(=O)N[C@@H](Cc1ccc(O)cc1)C(=O)N[C@@H](CC(C)C)C(=O)N[C@@H](CCC(=O)O)C(=O)N[C@@H](CCC(=O)O)C(=O)N[C@H](C(=O)N[C@@H](CC(C)C)C(=O)N[C@H](C(=O)N[C@@H](CCCNC(N)N)C(=O)N[C@H](C(=O)O)C(C)C)C(C)C)[C@@H](C)CC` (H-ED[Thr(P(OH)3+)]DEDDHLIYLEEILV[Orn(CH(NH2)2)]V-OH): for the setting “protein: C-terminal domain of human RAP74, PDB entry 2k7l”, the Kd was 0.7 µM (active). For `CC[C@H](C)[C@H](NC(=O)CNC(=O)[C@H](CCC(=O)O)NC(=O)CNC(=O)[C@H](CCC(=O)O)NC(=O)[C@H](CCC(=O)O)NC(=O)[C@H](CC(C)C)NC(=O)CNC(=O)[C@H](Cc1ccccc1)NC(=O)[C@H](Cc1c[nH]cn1)NC(=O)[C@H](Cc1ccc(O)cc1)NC(=O)[C@H](CC(=O)O)NC(=O)[C@@H](N)CC(C)C)C(=O)N[C@@H](CCCNC(N)N)C(=O)N[C@@H](CC(=O)O)C(=O)N[C@@H](CC(C)C)C(=O)N[C@@H](Cc1ccccc1)C(=O)N[C@H](C)CC(=O)O`, the Kd (protein: The human retinoblastoma tumor suppressor protein (pRb), PDB entry 1o9k) is 0.34 µM (active). On to `Nc1nc(-c2ccc(C(F)(F)F)cc2)cc(N2CCOCC2)n1`, for which the Kd (protein: Acetylcholine-binding protein AChBP, PDB entry 4qab) was 0.0002 µM (active). `CC1CCN(c2cc(-c3ccc(C(F)(F)F)cc3)nc(N)n2)CC1`: for the setting “protein: Acetylcholine-binding protein AChBP, PDB entry 4qac”, the Kd is 0.0004 µM (active). `CCCCCC[C@](C)(NC(=O)[C@H](CC(=O)O)NC(=O)[C@H](CC(C)C)N[C@@H](O)[C@](C)(CCCCCC)N[C@@H](O)CN)C(=O)N[C@@H](CC(C)C)C(=O)N[C@@H](CC(=O)O)C(=O)N[C@@H](CC(C)C)C(=O)N[C@@H](C)C(=O)N[C@@H](CO)C(=O)O` (H-[X3]D[X4]LDLAS-OH): the dissociation constant (Kd) (protein: 14-3-3 protein zeta/delta, PDB entry 4n84) is 0.51 µM (active). For the compound `CCCC[C@@](C)(NC(=O)CNC(=O)[C@@H](N)CCC(N)=O)C(=O)N[C@@H](CC(C)C)C(=O)N[C@@H](CC(=O)O)C(=O)N[C@@](C)(CCCC)C(=O)N[C@@H](CC(C)C)C(=O)N[C@@H](CC(=O)O)C(=O)N[C@@H](CC(C)C)C(=O)N[C@@H](C)C(=O)N[C@@H](CO)C(=O)O` (H-QG[X1]LD[X2]LDLAS-OH), the Kd (protein: 14-3-3 protein zeta/delta, PDB entry 4n7y) is 0.55 µM (active). Turning to `c1ccc([C@@H]2Nc3ccccc3-c3nc4ccccc4n32)nc1`, the Kd (protein: Retinal rod rhodopsin-sensitive cGMP 3',5'-cyclic phosphodiesterase subunit delta, PDB entry 4jv8) is 1.42 µM (active).

As for `Cc1cc2nc3c(=O)[nH]c(=O)nc-3n(C[C@H](O)[C@H](O)[C@H](O)CO)c2cc1C`, where the note is “protein: putative protease fromBacteroides thetaiotaomicron (ppBat), PDB entry 4d1y”, the Kd was 0.074 µM (active). Turning to `O=C1N[C@@H](c2cccnc2)c2c(-c3ccccc3)n[nH]c21`, the dissociation constant (Kd) (protein: Gag protein, PDB entry 4j93) was 20 µM (active).

As a reminder, the Kd is the free concentration of one partner at which half of the binding sites on the other are occupied at equilibrium, for simple one-to-one binding.
